This note sets out measurements from ChEMBL document CHEMBL1961873, “Compounds: GSK PKIS; Assays: Nanosyn kinase panel” (2012).

As a reminder, the inhibition is the drop in the measured response relative to a control, in per cent.

In assay [1] the target is Protein kinase C gamma type (Homo sapiens) (UniProt P05129). The conditions noted are these: at 1 µM.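 Also: each value is an averaged percent inhibition of the enzyme.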
The target in assay [2] is T1, Protein kinase C iota type (Homo sapiens) (UniProt P41743).
T1 sequence (whole entry): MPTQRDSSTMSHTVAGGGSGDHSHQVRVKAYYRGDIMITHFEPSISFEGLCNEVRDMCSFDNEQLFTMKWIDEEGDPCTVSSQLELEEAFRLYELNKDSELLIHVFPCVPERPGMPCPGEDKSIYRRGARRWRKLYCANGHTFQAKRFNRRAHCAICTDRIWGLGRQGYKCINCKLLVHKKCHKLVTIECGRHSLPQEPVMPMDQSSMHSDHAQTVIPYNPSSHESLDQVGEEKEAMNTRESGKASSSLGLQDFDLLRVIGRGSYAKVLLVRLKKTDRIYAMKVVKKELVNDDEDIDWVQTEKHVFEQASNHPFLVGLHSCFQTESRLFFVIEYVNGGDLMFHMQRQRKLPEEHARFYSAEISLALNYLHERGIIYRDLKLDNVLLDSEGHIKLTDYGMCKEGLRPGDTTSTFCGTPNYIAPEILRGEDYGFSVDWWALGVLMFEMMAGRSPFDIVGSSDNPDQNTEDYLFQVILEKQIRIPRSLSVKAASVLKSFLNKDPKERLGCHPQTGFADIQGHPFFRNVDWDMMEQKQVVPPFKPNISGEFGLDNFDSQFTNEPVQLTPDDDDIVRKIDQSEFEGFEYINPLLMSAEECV
To be noted: at 0.1 µM.

Assay [3] concerns the target T1, Protein kinase C iota type (Homo sapiens). The conditions noted are these: at 1 µM.
Assay [4] deals with Protein kinase C theta type (Homo sapiens) (UniProt Q04759). The conditions noted are these: at 0.1 µM.
Sequence of Protein kinase C theta type (Homo sapiens) (Q04759 whole entry, looked up): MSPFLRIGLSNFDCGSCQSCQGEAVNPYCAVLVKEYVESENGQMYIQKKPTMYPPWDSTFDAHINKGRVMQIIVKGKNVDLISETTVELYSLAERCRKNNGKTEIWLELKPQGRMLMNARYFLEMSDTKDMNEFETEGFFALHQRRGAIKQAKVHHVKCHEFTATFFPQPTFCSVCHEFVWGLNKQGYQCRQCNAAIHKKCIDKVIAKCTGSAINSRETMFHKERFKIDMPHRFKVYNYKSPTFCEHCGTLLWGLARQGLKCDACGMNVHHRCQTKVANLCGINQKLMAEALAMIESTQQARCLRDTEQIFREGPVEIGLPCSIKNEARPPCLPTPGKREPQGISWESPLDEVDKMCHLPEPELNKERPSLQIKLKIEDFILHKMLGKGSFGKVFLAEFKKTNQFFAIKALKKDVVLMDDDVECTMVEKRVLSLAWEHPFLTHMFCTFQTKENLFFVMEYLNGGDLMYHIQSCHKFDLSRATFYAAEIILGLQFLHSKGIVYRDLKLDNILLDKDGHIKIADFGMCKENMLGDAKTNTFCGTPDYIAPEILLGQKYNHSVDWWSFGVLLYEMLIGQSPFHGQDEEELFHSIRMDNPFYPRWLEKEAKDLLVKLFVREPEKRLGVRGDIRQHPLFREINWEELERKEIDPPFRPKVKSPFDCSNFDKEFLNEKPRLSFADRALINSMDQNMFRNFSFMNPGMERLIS
Assay [5] shares this target. The conditions noted are these: at 1 µM.
Assay [6] has as its target Protein kinase C beta type (Homo sapiens) (UniProt P05771). The conditions noted are these: at 0.1 µM.
The target is the same in assay [7]. The conditions noted are these: at 1 µM.
For assay [8], the target named is T2, Serine/threonine-protein kinase D1 (Homo sapiens) (UniProt Q15139).
T2 sequence (whole entry): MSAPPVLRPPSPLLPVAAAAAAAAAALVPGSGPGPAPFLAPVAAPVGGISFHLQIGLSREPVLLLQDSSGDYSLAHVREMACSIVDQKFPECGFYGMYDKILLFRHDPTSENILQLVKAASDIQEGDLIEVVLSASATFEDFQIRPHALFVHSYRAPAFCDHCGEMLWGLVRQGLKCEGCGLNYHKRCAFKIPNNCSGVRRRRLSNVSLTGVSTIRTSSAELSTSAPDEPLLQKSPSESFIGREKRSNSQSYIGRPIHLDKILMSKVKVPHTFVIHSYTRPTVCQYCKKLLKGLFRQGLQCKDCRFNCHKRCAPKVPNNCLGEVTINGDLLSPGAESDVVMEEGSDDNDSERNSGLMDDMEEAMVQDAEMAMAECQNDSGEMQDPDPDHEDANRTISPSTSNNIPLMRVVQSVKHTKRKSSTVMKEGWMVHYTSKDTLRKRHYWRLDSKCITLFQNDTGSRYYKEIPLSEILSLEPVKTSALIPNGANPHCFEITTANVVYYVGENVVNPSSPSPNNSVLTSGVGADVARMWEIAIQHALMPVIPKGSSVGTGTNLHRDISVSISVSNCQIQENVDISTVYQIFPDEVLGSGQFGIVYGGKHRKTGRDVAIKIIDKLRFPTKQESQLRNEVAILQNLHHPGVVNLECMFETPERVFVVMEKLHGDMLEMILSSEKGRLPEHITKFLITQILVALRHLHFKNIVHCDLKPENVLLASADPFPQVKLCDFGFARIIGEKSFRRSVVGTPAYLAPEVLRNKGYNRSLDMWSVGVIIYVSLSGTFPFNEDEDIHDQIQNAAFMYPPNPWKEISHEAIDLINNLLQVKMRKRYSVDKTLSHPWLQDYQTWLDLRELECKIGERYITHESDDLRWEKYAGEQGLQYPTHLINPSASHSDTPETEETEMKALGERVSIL
The conditions noted are these: at 0.1 µM.

The target in assay [9] is T2, Serine/threonine-protein kinase D1 (Homo sapiens). The conditions noted are these: at 1 µM.
Assay [10] deals with T3, Serine/threonine-protein kinase D2 (Homo sapiens) (UniProt Q9BZL6).
T3 sequence (whole entry): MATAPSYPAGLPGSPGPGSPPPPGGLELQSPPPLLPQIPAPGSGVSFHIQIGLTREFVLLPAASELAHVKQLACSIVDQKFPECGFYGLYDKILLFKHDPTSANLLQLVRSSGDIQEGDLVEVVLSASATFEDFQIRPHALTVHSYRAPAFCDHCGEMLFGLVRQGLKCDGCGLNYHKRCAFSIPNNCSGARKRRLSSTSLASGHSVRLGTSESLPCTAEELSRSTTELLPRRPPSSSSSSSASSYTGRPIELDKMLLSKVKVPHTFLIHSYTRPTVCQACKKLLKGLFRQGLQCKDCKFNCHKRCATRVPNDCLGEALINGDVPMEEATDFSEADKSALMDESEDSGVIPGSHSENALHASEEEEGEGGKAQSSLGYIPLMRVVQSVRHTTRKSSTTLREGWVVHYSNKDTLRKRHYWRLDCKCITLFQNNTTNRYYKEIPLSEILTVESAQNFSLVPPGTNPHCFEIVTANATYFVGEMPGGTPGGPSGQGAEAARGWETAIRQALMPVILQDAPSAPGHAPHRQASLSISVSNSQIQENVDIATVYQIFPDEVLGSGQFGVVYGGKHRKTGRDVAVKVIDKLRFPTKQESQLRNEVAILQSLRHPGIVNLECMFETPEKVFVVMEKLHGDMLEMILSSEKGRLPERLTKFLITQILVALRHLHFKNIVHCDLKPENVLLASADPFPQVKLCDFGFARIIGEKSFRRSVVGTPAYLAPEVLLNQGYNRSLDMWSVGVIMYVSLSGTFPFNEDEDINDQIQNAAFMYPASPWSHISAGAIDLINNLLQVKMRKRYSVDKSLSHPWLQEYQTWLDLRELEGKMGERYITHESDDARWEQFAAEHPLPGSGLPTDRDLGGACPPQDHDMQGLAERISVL
To be noted: at 0.1 µM.

Assay [11] has as its target T3, Serine/threonine-protein kinase D2 (Homo sapiens). To be noted: at 1 µM.
The target in assay [12] is T4, Serine/threonine-protein kinase D3 (Homo sapiens) (UniProt O94806).
T4 sequence (whole entry): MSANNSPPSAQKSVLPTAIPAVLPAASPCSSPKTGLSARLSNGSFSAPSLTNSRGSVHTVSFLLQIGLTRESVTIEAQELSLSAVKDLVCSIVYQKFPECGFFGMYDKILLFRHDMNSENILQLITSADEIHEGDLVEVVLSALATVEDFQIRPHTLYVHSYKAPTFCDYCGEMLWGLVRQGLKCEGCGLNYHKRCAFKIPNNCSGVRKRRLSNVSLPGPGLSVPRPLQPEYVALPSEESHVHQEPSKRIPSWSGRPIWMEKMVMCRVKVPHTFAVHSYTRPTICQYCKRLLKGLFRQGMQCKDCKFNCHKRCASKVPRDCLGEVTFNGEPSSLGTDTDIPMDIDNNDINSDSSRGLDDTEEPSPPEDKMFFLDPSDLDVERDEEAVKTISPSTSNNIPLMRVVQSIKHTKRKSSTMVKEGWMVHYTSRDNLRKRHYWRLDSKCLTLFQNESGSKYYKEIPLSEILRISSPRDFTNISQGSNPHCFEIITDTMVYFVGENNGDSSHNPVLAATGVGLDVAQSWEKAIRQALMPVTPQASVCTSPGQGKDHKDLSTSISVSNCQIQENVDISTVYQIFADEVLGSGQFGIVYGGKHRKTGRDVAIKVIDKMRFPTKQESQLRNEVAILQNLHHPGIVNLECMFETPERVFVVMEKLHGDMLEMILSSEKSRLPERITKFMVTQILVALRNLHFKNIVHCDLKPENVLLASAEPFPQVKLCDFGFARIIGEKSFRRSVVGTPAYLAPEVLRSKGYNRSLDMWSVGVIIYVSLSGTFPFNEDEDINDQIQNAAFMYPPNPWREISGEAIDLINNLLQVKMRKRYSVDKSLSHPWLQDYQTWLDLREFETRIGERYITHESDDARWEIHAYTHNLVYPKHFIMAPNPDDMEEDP
The conditions noted are these: at 0.1 µM.

The target of assay [13] is T4, Serine/threonine-protein kinase D3 (Homo sapiens). The conditions noted are these: at 1 µM.
In assay [14] the target is T5, cGMP-dependent protein kinase 1 (Homo sapiens) (UniProt Q13976).
T5 sequence (whole entry): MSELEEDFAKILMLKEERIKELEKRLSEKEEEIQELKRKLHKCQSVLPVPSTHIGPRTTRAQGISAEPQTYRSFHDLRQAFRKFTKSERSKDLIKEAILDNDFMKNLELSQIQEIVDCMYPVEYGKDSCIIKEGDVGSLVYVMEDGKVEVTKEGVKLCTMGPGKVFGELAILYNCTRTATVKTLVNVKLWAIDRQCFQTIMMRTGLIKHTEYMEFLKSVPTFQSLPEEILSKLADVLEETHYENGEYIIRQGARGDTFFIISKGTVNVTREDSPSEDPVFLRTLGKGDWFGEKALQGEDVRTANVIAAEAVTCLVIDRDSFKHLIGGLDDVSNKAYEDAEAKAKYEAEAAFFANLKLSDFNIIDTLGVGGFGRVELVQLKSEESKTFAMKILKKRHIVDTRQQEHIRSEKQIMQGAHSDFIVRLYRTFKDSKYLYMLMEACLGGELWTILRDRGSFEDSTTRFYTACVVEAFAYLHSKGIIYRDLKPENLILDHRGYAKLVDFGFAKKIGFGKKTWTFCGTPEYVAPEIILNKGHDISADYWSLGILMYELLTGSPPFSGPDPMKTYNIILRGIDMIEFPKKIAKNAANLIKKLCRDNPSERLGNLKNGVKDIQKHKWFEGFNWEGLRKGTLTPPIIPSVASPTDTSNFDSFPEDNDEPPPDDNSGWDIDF
The conditions noted are these: at 0.1 µM.

In assay [15] the target is T5, cGMP-dependent protein kinase 1 (Homo sapiens). The conditions noted are these: at 1 µM.
Assay [16] addresses T6, cGMP-dependent protein kinase 2 (Homo sapiens) (UniProt Q13237).
T6 sequence (whole entry): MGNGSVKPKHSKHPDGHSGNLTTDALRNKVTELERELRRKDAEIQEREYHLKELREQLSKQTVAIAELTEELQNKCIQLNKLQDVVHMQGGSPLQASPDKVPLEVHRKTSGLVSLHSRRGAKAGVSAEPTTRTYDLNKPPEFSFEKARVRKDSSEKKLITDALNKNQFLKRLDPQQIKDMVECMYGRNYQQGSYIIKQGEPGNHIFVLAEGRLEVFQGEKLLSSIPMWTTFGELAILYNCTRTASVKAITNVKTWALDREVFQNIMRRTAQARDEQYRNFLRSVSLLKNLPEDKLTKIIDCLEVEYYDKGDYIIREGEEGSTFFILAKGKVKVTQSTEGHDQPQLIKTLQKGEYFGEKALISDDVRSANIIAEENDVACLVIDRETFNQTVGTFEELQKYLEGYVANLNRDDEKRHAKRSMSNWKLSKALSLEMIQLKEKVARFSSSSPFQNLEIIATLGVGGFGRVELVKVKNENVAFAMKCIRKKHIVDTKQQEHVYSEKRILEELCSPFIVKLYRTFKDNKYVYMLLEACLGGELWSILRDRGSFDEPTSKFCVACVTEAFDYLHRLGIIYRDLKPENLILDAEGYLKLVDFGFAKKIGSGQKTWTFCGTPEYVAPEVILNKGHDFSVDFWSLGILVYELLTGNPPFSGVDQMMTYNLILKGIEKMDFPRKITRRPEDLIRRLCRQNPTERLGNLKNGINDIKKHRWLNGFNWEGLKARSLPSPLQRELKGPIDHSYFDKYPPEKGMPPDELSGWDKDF
The conditions noted are these: at 0.1 µM.

The target in assay [17] is T6, cGMP-dependent protein kinase 2 (Homo sapiens). To be noted: at 1 µM.
Assay [18] concerns the target T7, cAMP-dependent protein kinase catalytic subunit PRKX (Homo sapiens) (UniProt P51817).
T7 sequence (whole entry): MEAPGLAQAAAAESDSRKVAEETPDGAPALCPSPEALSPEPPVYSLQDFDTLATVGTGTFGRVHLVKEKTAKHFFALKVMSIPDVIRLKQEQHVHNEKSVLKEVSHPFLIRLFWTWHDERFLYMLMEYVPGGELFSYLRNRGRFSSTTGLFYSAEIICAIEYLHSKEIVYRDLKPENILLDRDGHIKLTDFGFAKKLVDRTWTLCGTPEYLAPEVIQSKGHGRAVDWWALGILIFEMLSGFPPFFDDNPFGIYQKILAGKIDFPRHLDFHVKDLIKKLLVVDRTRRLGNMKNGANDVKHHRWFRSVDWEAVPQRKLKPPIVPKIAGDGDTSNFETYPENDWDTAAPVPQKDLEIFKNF
The conditions noted are these: at 0.1 µM.

The target in assay [19] is T7, cAMP-dependent protein kinase catalytic subunit PRKX (Homo sapiens). The conditions noted are these: at 1 µM.
Assay [20] deals with Rho-associated protein kinase 1 (Homo sapiens) (UniProt Q13464). To be noted: at 0.1 µM.
Sequence of Rho-associated protein kinase 1 (Homo sapiens) (Q13464 2-1354 limits assumed): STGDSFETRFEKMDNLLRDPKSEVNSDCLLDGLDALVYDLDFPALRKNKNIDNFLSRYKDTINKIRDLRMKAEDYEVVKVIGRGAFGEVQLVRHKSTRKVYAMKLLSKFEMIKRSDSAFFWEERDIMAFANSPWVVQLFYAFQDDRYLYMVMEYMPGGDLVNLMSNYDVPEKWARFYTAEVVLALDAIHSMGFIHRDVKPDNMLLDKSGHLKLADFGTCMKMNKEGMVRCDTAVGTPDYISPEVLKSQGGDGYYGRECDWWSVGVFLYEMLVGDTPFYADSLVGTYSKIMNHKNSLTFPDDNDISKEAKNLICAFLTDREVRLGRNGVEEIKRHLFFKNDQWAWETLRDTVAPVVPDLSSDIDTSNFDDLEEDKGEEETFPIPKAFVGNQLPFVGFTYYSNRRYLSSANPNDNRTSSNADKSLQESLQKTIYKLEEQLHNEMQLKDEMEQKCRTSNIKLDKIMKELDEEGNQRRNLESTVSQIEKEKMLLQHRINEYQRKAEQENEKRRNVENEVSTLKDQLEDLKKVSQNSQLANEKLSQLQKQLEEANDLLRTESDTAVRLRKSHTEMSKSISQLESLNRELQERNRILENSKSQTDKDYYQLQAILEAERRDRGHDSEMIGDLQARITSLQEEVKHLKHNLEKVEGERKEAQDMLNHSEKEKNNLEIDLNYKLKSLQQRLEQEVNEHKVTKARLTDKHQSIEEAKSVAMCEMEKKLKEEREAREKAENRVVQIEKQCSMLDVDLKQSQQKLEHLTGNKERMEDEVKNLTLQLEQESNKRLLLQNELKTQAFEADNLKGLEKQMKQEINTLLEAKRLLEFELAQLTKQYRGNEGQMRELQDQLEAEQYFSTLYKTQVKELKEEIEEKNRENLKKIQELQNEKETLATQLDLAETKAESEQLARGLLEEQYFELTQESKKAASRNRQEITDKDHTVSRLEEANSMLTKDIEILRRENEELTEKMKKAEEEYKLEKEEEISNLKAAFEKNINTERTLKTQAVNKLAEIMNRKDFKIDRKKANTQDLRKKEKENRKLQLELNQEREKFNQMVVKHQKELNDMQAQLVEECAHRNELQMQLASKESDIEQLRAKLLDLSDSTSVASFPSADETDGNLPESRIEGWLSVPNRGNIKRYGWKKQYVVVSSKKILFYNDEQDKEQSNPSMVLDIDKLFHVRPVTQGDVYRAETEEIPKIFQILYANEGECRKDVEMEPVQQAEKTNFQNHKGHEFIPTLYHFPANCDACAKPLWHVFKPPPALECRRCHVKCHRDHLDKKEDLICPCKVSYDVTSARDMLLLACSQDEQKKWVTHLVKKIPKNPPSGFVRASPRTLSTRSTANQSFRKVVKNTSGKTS

Sequence of Protein kinase C beta type (Homo sapiens) (P05771 2-671 limits assumed): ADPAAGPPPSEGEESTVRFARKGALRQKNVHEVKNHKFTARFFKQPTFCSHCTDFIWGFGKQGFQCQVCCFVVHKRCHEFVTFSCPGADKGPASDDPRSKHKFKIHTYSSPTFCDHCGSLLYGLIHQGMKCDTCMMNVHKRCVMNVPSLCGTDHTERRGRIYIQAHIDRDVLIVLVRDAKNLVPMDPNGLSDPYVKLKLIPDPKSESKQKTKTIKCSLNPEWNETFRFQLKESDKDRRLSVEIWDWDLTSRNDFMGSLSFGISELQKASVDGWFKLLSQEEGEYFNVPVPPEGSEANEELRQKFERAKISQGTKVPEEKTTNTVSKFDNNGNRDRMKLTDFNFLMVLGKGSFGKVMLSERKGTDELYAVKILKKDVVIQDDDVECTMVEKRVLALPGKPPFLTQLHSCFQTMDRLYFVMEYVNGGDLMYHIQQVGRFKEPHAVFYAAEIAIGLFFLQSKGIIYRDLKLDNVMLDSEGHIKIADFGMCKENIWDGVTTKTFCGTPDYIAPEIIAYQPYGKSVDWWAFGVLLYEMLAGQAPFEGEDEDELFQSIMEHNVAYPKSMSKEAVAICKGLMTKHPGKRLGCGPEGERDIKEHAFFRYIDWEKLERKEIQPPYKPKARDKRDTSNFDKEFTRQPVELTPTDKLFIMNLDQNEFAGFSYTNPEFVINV

`COc1cc2ncn(-c3cc(OCCc4ccccc4)c(C(N)=O)s3)c2cc1OC`: the inhibition in [1] is 1.47%; in assay [2] it was 1.14%; in assay [3], 1.71%; in [4], 0.51%; in assay [5] it was -0.63%; in assay [6], 0.9%. Moreover, the inhibition turned out to be 1.22% in assay [7]; 2.65% in assay [8]; 5.06% in [9]; 3.79% in assay [10]; 4.84% in assay [11]; 3.76% in assay [12]. The inhibition was found to be 4.36% in [13]; 2.33% in [14]; 4.13% in assay [15]; 1.3% in assay [16]; 2.13% in assay [17]; 0.24% in assay [18]. The inhibition was -4.15% in [19] and 0.26% in assay [20].
